# Compound activity as filed in PubChem BioAssay.
# aSyn rescue = rescues yeast growth from alpha-synuclein toxicity; Yeast expressing alpha-synuclein, growth rescue, BacTiter-Glo, 24 h; Potency, µM (titrated, usually from 46.1 µM), without a hit: at the highest dose growth rescue (activation), usual class: activators; 0.14% of 370,000 active; AID 652106; note: % of control where 0% means no effect; nearly all actives have a fitted effect of over 65% in size
#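 Galactose-induced alpha-syn yeast (OD600=0.02, raffinose-pregrown) + pinned cpd, 24 hr, 30 deg C; growth by BacTiter-Glo luminescence. Growth restoration scores as activation.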
# Abeta rescue = compounds reversing amyloid beta toxicity in yeast | yeast expressing A-beta42, growth rescue, OD600, 48 h; response scale: 0% DMSO, 100% iron-clioquinol control | AID 1347071 | Potency, µM (highest dose often 46.1 µM), actives largely listed as activators | 0.063% of 410,000 active; note: nearly all actives have a fitted effect of over 55% in size
#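 Yeast growth medium received pinned compounds, then yeast cells expressing toxic A-beta were added; plates incubated at 30 C for 48 hr. Growth read as absorbance at 600 nm, normalized to DMSO and equimolar FeCl3 plus clioquinol controls.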
# TDP-43 yeast inh = rescues yeast growth from TDP-43 toxicity; TDP-43 expressing yeast growth rescue, BacTiter-Glo, 24 h; Potency, µM (titrated, usually from 46.1 µM), for the others: at the top dose growth rescue (activation), usual class: activators; 1.8% of 410,000 active; AID 652104; note: % of control where 0% means no effect; nearly all actives have a fitted effect of over 50% in size
#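 Luminescence from BacTiter-Glo reports growth of TDP-43-expressing yeast after 24 hr at 30 deg C with compound. Cells were raffinose-pregrown to mid-log, then seeded in galactose medium at OD600=0.02.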
# FUS yeast rescue = FUS proteinopathy suppression in yeast; S. cerevisiae FUS-expressing, growth rescue, OD600, 24 h; Potency, µM (doses to about 76.6 µM), most hits filed as activators; 0.24% of 390,000 active; AID 1347120;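 note: plate controls were DMSO vehicle for no effect and reference control for full effect; nearly all actives have a fitted effect of over 55% in size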
#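 Steps: raffinose overnight preculture; dilution to OD 0.005 in 2% galactose minimal medium; compound addition (concentration series); 24hr at 30C, 99% humidity; absorbance read at 600 nm.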
# * = called active by the depositor; i = inactive; ? = inconclusive; / = not tested or not shown; ! = a repeat was not active; [ ] = dose if it differs, or a comment. In the library only some 2.1% were active in any assay of this set; here they are far more common. Calls come from the whole dose curve; as a rule, active = well fitted curve in the direction sought with a large enough effect; inconclusive = small, poorly fitted or top-dose-only effect, or another doubt; inactive = no such curve, though single readings can be large; an effect the other way counts as inactive or inconclusive. Potency is the fitted concentration of half-maximal effect.
SMILES,aSyn rescue,Abeta rescue,TDP-43 yeast inh,FUS yeast rescue
O=C(CSc1ccc([N+](=O)[O-])cn1)Nc1cc(C(F)(F)F)ccc1N1CCOCC1,19.6%,i,20µM*,/
O=C(Cc1csc2ccccc12)NCc1ccc(F)cc1,/,i,12.6µM*,i
CCOc1ccc(NC(=O)N2CCOc3ccccc32)cc1,/,i,11.2µM*,i
c1csc(CSc2nnc3sc4ccccc4n23)c1,-0.6%,i[9.22 µM],14.1µM*,i
O=C(CSc1nnc(-c2cccnc2)n1-c1ccccc1)Nc1ccc2c(c1)OCCO2,/,/,/,i
CCc1cnc2ccccc2c1/C=C/c1ccc(N(C)C)cc1,6.6%,/,/,/
CCn1c(C(=O)N2CCCC(C(=O)NCCCOC)C2)cc2sccc21 (stereo not given),/,i,-0.1%,i
COc1ccc([N+](=O)[O-])cc1NC(=O)C(C)OC(=O)/C=C/c1ccco1 (stereo not given),-10.3%,i,25.1µM*,/
Cc1ccc(C2=CCN(C)C(=O)N2c2ccccc2)cc1,/,/,/,i
Oc1ccc(Cl)cc1-c1cc(-c2cccc(Br)c2)n[nH]1,-3.7%,i,?,i
Cc1cccc(-c2nc(CCNC(=O)Cc3ccccc3)cs2)c1,/,i,15.8µM*,i
CCN1CCN(Cc2ccc(NC(=O)c3cc(NC(=O)c4cc(-c5ccc(OC)cc5)n[nH]4)cc(OC)c3)cc2C(F)(F)F)CC1,-5.8%,i,-1.8%,28.2µM*
COc1cccc(NC=C2C(=O)OC3(CCCCC3)OC2=O)c1,3.9%,i,25.1µM*,/
COC(=O)C1=C(O)CSC1=Nc1ccc(C)cc1,9.1%,i,15.8µM*,/
COc1ccc(CCNC(=O)c2ccc3c(c2)CCN3S(=O)(=O)c2ccc(C)cc2)cc1OC,/,i,15.7%,?
Clc1cccc(NCc2nnc(SCc3ccccc3)o2)c1,4.6%,i,0.0%,i
O=C(Nc1cccc(NC(=O)c2c(F)cccc2F)n1)c1c(F)cccc1F,-21.0%,i,0.0%,i
CCC[C@H]1[C@@H](OC(=O)N2CCOCC2)CC[C@@]23CCCN2C(=O)CCC[C@@H]13,/,/,/,i
COC(=O)[C@]12C[C@H](CC(=O)N3CCCC3)C(=O)N(Cc3ccc(Cl)cc3Cl)C1=C[C@H](C(C)(C)C)O[C@@H]2C,/,/,/,17.8µM*
Cc1scc(-c2n[nH]c(=S)n2Cc2ccccc2)c1C,5.7%,i,?,/
C=CCC[C@@H](Cc1ccc(F)cc1)C(=O)OC[C@@H]1CCCN1C(=O)[C@@H](CC=C)CC(=O)N[C@@H](CO)Cc1ccccc1,-1.4%,i,12.6µM*,22.4µM*
O=C(/C=C/c1ccccc1)NC(=S)NNC(=O)Cc1cccs1,20µM*,?,11.2µM*,i
CO[C@H]([C@H](C)/C=C/N(C)C=O)[C@@H](C)C(=O)CC[C@H](C)[C@H](O)[C@H](C)[C@H]1OC(=O)/C=C/C(C)=C/C[C@H](O)C[C@@H]2C=CC[C@@H](C[C@H](OC)[C@@H](C)[C@@H](OC)C[C@@H](OC)[C@@H]1C)O2,/,/,/,14.1µM*
CCOc1ccc(-c2noc(-c3ccncc3)n2)cc1OCC,-1.0%,i,0.0%,i
O=S(=O)(c1ccc(F)cc1)N1CCC(n2c(C(F)(F)F)nc3cccnc32)CC1,/,i,0.0%,i
SMILES,aSyn rescue,Abeta rescue,TDP-43 yeast inh,FUS yeast rescue
CC1(C)CC(=O)c2cc(C(=O)Nc3cccc4ccccc34)c(=O)[nH]c2C1,0.8%,/,/,/
C=CCNC(=S)N/N=C/c1ccc(C(C)(C)C)cc1,1.5%,7.94µM*,-5.1%[0.397 µM],i
CC(C)(C)NC(=O)C(c1ccc(C#N)cc1)n1c(=O)c(-c2cc3ccccc3[nH]2)nc2ccccc21 (stereo not given),12.6µM*,?,25.6%,?
O=C(O/N=C\c1ccc(N2CCOCC2)c([N+](=O)[O-])c1)c1ccccc1Cl,12.3%,i,14.1µM*,/
S=C(Nc1ccccc1)Nc1ccccc1-n1cccc1,16.4%,12.6µM*,?,i
CCc1ccc(CN(C)C(=O)c2cc(COc3cncc(Cl)c3)on2)cc1,11.4%,i,24.9%,i
Cc1sc2ncnc(N3CCC(C(=O)Nc4cc(Cl)ccc4Cl)CC3)c2c1C,-10.1%,i,11.2µM*,i
CCCOc1ccc(-c2csc3ncn(Cc4ccc(C(=O)O)cc4)c(=O)c23)cc1,-59.9%,i,25.1µM*,i
Cc1cc(O)c2c(-c3ccccc3)cc(=O)oc2c1,-17.7%,i,?,i
CN(C)S(=O)(=O)Oc1ccsc1C(=O)Nc1ccc(Cl)cc1,-0.4%,i,14.1µM*,i
S=C(NCCc1ccccc1)N1CCC2CC1c1cc(-c3ccc4c(c3)OCO4)ccc12 (stereo not given),-10.8%,i,?,i
C/C(=N\Nc1nc2c(s1)CCCC2)c1ccccc1,7.1%,i,20µM*,?
Cc1nn(C)c2c1c(-c1ccccc1)cc(=O)n2C(C)C(=O)NCCc1ccc(Cl)cc1 (stereo not given),/,i,22.4µM*,?
COc1cccc(C2CC(=O)Nc3c2ccc(C)c3C)c1OC (stereo not given),/,i,17.8µM*,i
CCc1c(-c2ccccc2F)ncn1Cc1cccc(-c2ccccc2)c1,-23.5%,i,20µM*,?
COc1cccc(CO[C@H]2C=C[C@@H](c3ccccc3)O[C@@H]2CO)c1,/,/,/,i
COc1ccc(-c2nc(CCl)cs2)cc1,-3.1%,i,9.0%,i
C=CCN1[C@H](CO)[C@H](c2ccc(Br)cc2)[C@@H]1C#N,/,/,/,i
O=C(Nc1nc(-c2ccccn2)cs1)c1ccco1,17.8µM*,?,-8.3%,i
N/C(=N\OC(=O)c1ccccc1Cl)c1ccccc1,-21.1%,i,?,i
O=C(Nc1ccccc1)N1CCN(c2ccc(F)cc2)CC1,0.2%,i,6.3%,i
O=C(CSc1n[nH]c(-c2ccccc2Cl)n1)N1CCN(c2ccccc2)CC1,/,i,?,i
CCC(C(=O)Nc1ccccc1N1CCCC1)c1cccc(OC)c1 (stereo not given),/,/,/,i
O=C(Nc1nnc(-c2ccccc2)o1)c1cc(Cl)sc1Cl,3.16µM*,?,-4.4%,i
Cc1ccccc1CC(=O)Nc1nnc(-c2cccnc2)s1,/,/,/,i
SMILES,aSyn rescue,Abeta rescue,TDP-43 yeast inh,FUS yeast rescue
O=C(O)CCc1ccc(-c2ccc(Br)cc2)o1,-43.8%,i,3.16µM*,i
COc1ccc(CCNC(=O)c2c(C)nn(-c3ccc(F)cc3)c2-n2cccc2)cc1OC,?,i,20.4%,i
CCOC(=O)C1=C(CN(CC)Cc2ccccc2)NC(=O)NC1c1ccc(OC(C)C)cc1 (stereo not given),/,i,-6.6%,i
CCOC(=O)[C@]12CCCC=C1N(CCC1=CCCCC1)C(=O)[C@H](CC(=O)NCC1CCCCC1)C2,-7.1%,i,22.4µM*,?
COc1ccccc1C/C(N)=N/OC(=O)c1ccco1,-32.7%,i,10µM*,i
COc1cccc(/C=C2\CCc3ccccc3C2=O)c1,-3.3%,i,0.0%,i
Cc1nc(N2CCOCC2)nc(N2CCCCC2C)c1[N+](=O)[O-] (stereo not given),-10.6%,i,20µM*,i
